The text below walks through data of PubChem BioAssay (NCI).

Assay in all cases: NCI-60 one-dose screen, 48 h (100 = growth as untreated, 0 = no growth, -100 = all killed)
Common to all, as to details: 10 µM unless noted

The test system of assay [1] is DU-145 prostate.
Assay [2] relates to K-562 leukemia.
Assay [3] relates to MALME-3M melanoma.
Assay [4] relates to MDA-MB-231 breast.
In assay [5] the test system is RXF 393 renal.
Assay [6] concerns SF-268 CNS.
Assay [7] has as its system SF-295 CNS.
The subject of assay [8] is SF-539 CNS.
Assay [9] concerns UACC-257 melanoma.
For assay [10], the system named is M14 melanoma.

This is part of a sample that, as a whole, favours compounds with a hit. Of some 83,000 tested, about 20% had one in any assay.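 Step 1: grow cells in 96-well plates. Step 2: add test compound at a single concentration. Step 3: incubate 48 h. Step 4: record percent growth.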 Unmarked numbers belong to inactive results. Active and inactive are the calls of the source. How the source made its calls: active means growth percent below 10; inactive means the rest.

Regarding `COc1ccc(-n2c(/C=C3\C(=O)Nc4ccccc43)ccc2CO)cc1`, the growth in assay [1] was 106%; in [2] it was 90.9%; in assay [3], 72.2%; in assay [4], 95%; in assay [5] it was 99.7%; in assay [6], 99.2%. Moreover, the results for the growth in assay [7], in assay [8] and in assay [9] were 105%, 97.5% and 105%, respectively.
Turning to `CCCCNNC(=O)c1ccc(-c2cccc(F)c2F)cc1`, the growth was 28.9% in assay [1]; 21.8% in [2]; 9.92% (active) in [3]; 51.3% in assay [4]; -34% (active) in assay [5]; 55.6% in [6]. Moreover, the growth in [7] is 28.2%; in [8], 40.8%; in assay [9] it was 23.5%.
For `Fc1ccc(-c2cc3nc(C(Cl)Cl)nc(-c4ccco4)n3n2)cc1`, the growth is -48.2% (active) in assay [1]; 33.4% in [2]; 93.3% in [3]; -26.2% (active) in assay [4]; -65.6% (active) in [5]; 3.07% (active) in [6]. Also, the growth in assay [7] was -9.65% (active); in [8] it was -43.4% (active); in assay [9], 30.8%.
Turning to `Nc1cc(F)ccc1NC(=O)c1ccc(NC(=O)C/C=C/c2cccnc2)cc1`, the growth is 23.7% in [1]; 26% in assay [2]; 47.6% in assay [3]; 57.2% in [4]; 87.1% in assay [5]; 53.7% in assay [6]. For the same compound, the growth in assay [7] was 41.6%; in assay [8], 11.9%; in assay [9], 55.8%.
For `NS(=O)(=O)c1ccc(-n2cc(CN3CCNCC3)nn2)cc1`, the growth in [1] is 111%; in [2] it was 95.9%; in assay [3] it was 112%; in assay [4], 105%; in [5], 111%; in assay [6], 102%. Also, the figures for the growth in [7], in assay [8] and in assay [9] were 106%, 98.7% and 111%, respectively.
Consider `O=C(Cn1cc(-c2ccccc2)nn1)Nc1nc(-c2ccc(Cl)cc2)cs1`, for which the growth is 108% in assay [1]; 98% in assay [2]; 90.4% in assay [3]; 104% in assay [4]; 135% in [5]; 113% in assay [6]. Moreover, the growth in assay [7] is 77.7%; in [8] it was 108%; in [9], 98.9%.
Regarding `N#Cc1c(NC(=O)c2cccc(C(F)(F)F)c2F)sc2c1CCC(=O)C2`, the growth was 24.6% in assay [1]; 1.31% (active) in assay [2]; -21.6% (active) in [3]; -48% (active) in assay [4]; -67.1% (active) in [5]; 11.2% in assay [6]. Also, the growth is -19.4% (active) in [7], -41.8% (active) in [8] and -36.3% (active) in [9].
With `O=S(=O)(NCCCNc1nccc(-n2cnc3ccccc32)n1)c1ccc(C(F)(F)F)cc1`, the growth in assay [1] is 94.5%; in [2] it was 67.6%; in [3], 98.4%; in assay [4] it was 83.1%; in [5], 105%; in [6], 86.8%. Moreover, the figures for the growth in assay [7], in assay [8] and in [9] were 81.2%, 87.9% and 97.8%, respectively.
Consider `C=C1CC[C@@H]2[C@]3(C)COC(c4ccccc4)O[C@@H]3CC[C@@]2(C)[C@@H]1C/C=C1/C(=O)OC[C@H]1O` (stereo partly drawn), for which the growth in assay [1] was 92.1%; in assay [2], 43.7%; in [3], 110%; in assay [4] it was 99.3%; in assay [5], 127%; in assay [6], 97.5%. Moreover, the growth is 102% in assay [7], 92.1% in [8] and 85% in [9].
In the case of `O=C1CC(=O)N2CSCN(C(c3ccccc3)c3nc4ncncc4[nH]3)C2=N1` (stereo not drawn), the growth in assay [1] was 110%; in [2] it was 102%; in assay [3] it was 80.5%; in assay [4], 101%; in assay [5] it was 105%; in [6], 103%. Besides, the growth was 99.1% in assay [7], 99.1% in assay [8] and 108% in assay [9].
As to `COc1ccc(N2CCN(C3=C(Cl)C(=O)C(C)=C(C)C3=O)CC2)cc1`, the growth in [1] is 108%; in assay [2] it was 83.1%; in assay [3], 110%; in [4], 88.2%; in assay [5], 153%; in assay [6], 105%. Besides, the growth in assay [7] is 108%; in [8], 105%; in assay [9], 102%.
For the compound `CCCCc1nc(/C=N/Nc2nc(Nc3ccccc3)nc(Nc3ccc(S(N)(=O)=O)cc3)n2)c(Cl)[nH]1`, the growth was 84.6% in assay [1]; 38% in [2]; 99.7% in assay [3]; 67% in assay [4]; 117% in [5]; 65.9% in assay [6]. Besides, the growth in assay [7] was 102%; in assay [8] it was 81.2%; in [9], 108%.
On to `Cc1ccc(-c2cc3nc(C(Cl)Cl)nc(-c4cccs4)n3n2)cc1`, for which the growth in assay [1] was 3.22% (active); in assay [2] it was 93.2%; in [3] it was 71.7%; in assay [4], 41.6%; in [5], 40.5%; in assay [6], 82.2%. In addition, the figures for the growth in [7], in assay [8] and in assay [9] were 32.8%, 68.5% and 106%, respectively.
`COC(=O)/C=C/c1c(C2(C)NC(=O)c3ccccc3N2)c(=O)oc2ccc(Cl)cc12` (stereo not drawn): the growth in [1] is 102%; in assay [2], 105%; in assay [3] it was 88.3%; in assay [4], 89.2%; in assay [5], 69.5%; in assay [6], 92.9%. The growth in assay [7] was 95.3%; in assay [8], 95.8%; in assay [9], 98%.
Take `CS(=O)(=O)c1ncc(-c2ccccc2)cn1`: the growth in [1] is 104%; in [2] it was 93.3%; in [3], 104%; in assay [4], 99.8%; in [5], 106%; in assay [6] it was 101%. The growth in assay [7] was 107%; in [8], 94.4%; in [9] it was 89.7%.
For `CC1=CC(=O)C2=C(C)CC(OC(=O)CCc3ccccc3)[C@@H]3[C@H](OC(=O)[C@@H]3C)[C@@H]12` (stereo partly drawn), the growth in assay [1] was 101%; in assay [2], 84.2%; in assay [3] it was 113%; in assay [4], 96.8%; in [5] it was 122%; in [6], 98.8%. Also, the results for the growth in assay [7], in [8] and in [9] were 90.7%, 94.1% and 91.6%, respectively.
Turning to `O=S(=O)(NCCCNc1nccc(-c2[nH]c(-c3ccccc3)nc2-c2ccc(Cl)c(O)c2)n1)c1ccc(Br)cc1`, the growth was 47.7% in assay [1]; 18.9% in assay [2]; 2.55% (active) in assay [3]; 43.4% in assay [4]; -6.2% (active) in [5]; 37.9% in assay [6]. For the same compound, the growth in assay [7] was 2.98% (active); in assay [8], 46.7%; in assay [9], 16.7%.
Regarding `NS(=O)(=O)c1ccc(Nc2nc(N/N=C/c3ccccn3)nc(Nc3ccccc3)n2)cc1`, the growth is 4.85% (active) in assay [1]; 12.3% in [2]; -68.2% (active) in [3]; -29.9% (active) in [4]; -74% (active) in [5]; -22% (active) in assay [6]. The results for the growth in assay [7], in assay [8] and in assay [9] were 0.752% (active), -42.1% (active) and -18.1% (active), respectively.
For the compound `O=[N+]([O-])c1cc(/C=N/Nc2nc(N/N=C/c3ccc(Cl)c([N+](=O)[O-])c3)nc(N3CCCCC3)n2)ccc1Cl`, the growth in assay [1] is 29.6%; in assay [2] it was 31.7%; in assay [3], 101%; in assay [4] it was 48.3%; in assay [5], 99.9%; in assay [6], 64.9%. In addition, the growth in [7] is 93.2%; in assay [8], 36.3%; in [9] it was 51.1%.
For the compound `O=S(=O)(NCCNc1nccc(-n2cnc3ccccc32)n1)c1ccc(Br)cc1`, the growth in [1] is 99.9%; in assay [2] it was 88.4%; in assay [3] it was 103%; in assay [4] it was 88.2%; in assay [5], 101%; in [6] it was 91.2%. Besides, the growth in [7] was 96.5%; in [8], 96.2%; in assay [9], 109%.
Turning to `Cc1cccc2c3c(sc12)C(c1ccc(F)cc1)C(C#N)=C(/N=C/c1ccc(Cl)cc1)O3` (stereo not drawn), the growth in assay [1] is 20.8%; in assay [2] it was 7.18% (active); in [3], 63.5%; in assay [4], 25.6%; in assay [5], 2.24% (active); in assay [6], 41.5%. Moreover, the growth in assay [7] is 3.61% (active); in [8], -13.1% (active); in [9] it was 56.4%; in assay [10], -3.44% (active).
For `Cc1ccc2sc3c(c2c1)OC(N)=C(C#N)C3c1cccc(F)c1` (stereo not drawn), the growth was -9.41% (active) in assay [1]; 7.14% (active) in [2]; 43.3% in assay [3]; 23.5% in assay [4]; -30.8% (active) in assay [5]; 25.8% in assay [6]. The growth in assay [7] was 1.52% (active); in [8], -1.16% (active); in [9], 60.8%; in [10] it was 0.753% (active).
For the compound `CCCn1cnc2c(c1=N)C(c1ccc(OC)cc1)c1sc3c(CC)cccc3c1O2` (stereo not drawn), the growth in assay [1] was 16.7%; in assay [2], 13.1%; in assay [3] it was 53.5%; in [4] it was 29.1%; in [5], -13.3% (active); in [6], 45.1%. For the same compound, the growth in assay [7] was -18.1% (active); in assay [8], -22% (active); in assay [9], 81.9%; in assay [10], 2.9% (active).
As to `COC(=O)C(Cc1ccccc1)Nc1nc(NC(Cc2ccccc2)C(=O)OC)nc(N2CCOCC2)n1` (stereo not drawn), the growth in assay [1] is 112%; in [2], 91.6%; in assay [3] it was 105%; in [4], 103%; in assay [5], 113%; in assay [6], 103%. The figures for the growth in assay [7], in [8] and in assay [9] were 108%, 98% and 103%, respectively.
`NS(=O)(=O)c1ccc(Nc2nc(Nc3ccccc3)nc3nnc(SCC(=O)NC4CCCCC4)n23)cc1`: the growth is 106% in assay [1]; 94.1% in assay [2]; 101% in assay [3]; 95% in assay [4]; 126% in [5]; 106% in assay [6]. The growth in assay [7] is 105%; in assay [8], 96.1%; in assay [9], 104%.
With `NS(=O)(=O)c1ccc(Nc2nc(SCc3ccccc3)nc3ccccc23)cc1`, the growth is 61.7% in assay [1]; 14.4% in [2]; 81.7% in assay [3]; 53.9% in [4]; 45.5% in assay [5]; 73.2% in [6]. For the same compound, the growth is 59.9% in [7], 48.8% in [8], 92.8% in assay [9] and 75% in assay [10].
With `COc1cc(OC)cc(C(=O)Nc2cccc(C#Cc3cccc4[nH]nc(N)c34)c2)c1`, the growth in assay [1] was 28.6%; in assay [2], 8.84% (active); in assay [3], 40.5%; in assay [4] it was 19.1%; in assay [5] it was -19.4% (active); in assay [6], 33%. Besides, the growth in assay [7] is 27.5%; in assay [8], -63.9% (active); in [9], 53.4%; in [10], -2.56% (active).
Turning to `O=C(Nc1ccc(Br)cc1)Nc1nc2ccc([N+](=O)[O-])cc2s1`, the growth in assay [1] is 18.8%; in assay [2] it was 2.8% (active); in assay [3], -14.1% (active); in [4], -5.42% (active); in assay [5], -27.8% (active); in assay [6], 12.2%. The growth is -40.1% (active) in assay [7], 0.554% (active) in [8], -16.8% (active) in assay [9] and 2.06% (active) in [10].
